Screening data deposited in PubChem BioAssay by several laboratories.
IEC-6 tox = kills IEC-6 intestinal cells in KLF5 counter-screen | IEC-6 cytotoxicity, luminescence viability | inhibition, % at 5 µM | actives 0.78% (n = 290,000);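 note: 0% = plate median of test compound wells and 100% = cytotoxic reference compound wells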
APP transl inh = APP translation inhibition; actives 0.82% (n = 190,000); SH-SY5Y APP 5'UTR-luciferase reporter, luminescence; inhibition, % at 2 µM;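 active = inhibition above a set limit, derived from the sample mean plus 3 SD, cut at about 45% in these data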
KLF5 inhibitor = kruppel-like factor 5 inhibition; actives 0.23% (n = 290,000); inhibition, % at 5 µM; DLD-1 KLF5 promoter-luciferase reporter, luminescence; AID 1700;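 active = inhibition above a per-plate limit of that plate's mean compound inhibition plus 3 SD, cut at about 60% in these data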;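 note: 0% = DMSO wells and 100% = LY294002 at 200 µM; higher means less KLF5 promoter-driven luciferase light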
Ba/F3 V617F tox = loss of viability in JAK2V617F-driven Ba/F3 cells; AID 1446; Ba/F3 EpoR-JAK2V617F viability, ATP luminescence; inhibition, % at 5.6 µM; actives 1.1% (n = 220,000);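 active = inhibition above the campaign mean plus 3 SD over all tested compounds, cut at about 24% in these data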;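 note: cytokine-independent growth of Ba/F3 cells driven by EpoR plus mutant JAK2; 0% = DMSO-treated cells and 100% = JAK inhibitor I control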
BaF3 tox = counter-screen for JAK2V617F inhibitors: parental Ba/F3 viability inhibitors; CellTiter-Glo ATP luminescence; AID 1486; actives 1.1% (n = 220,000); inhibition, % at 5.6 µM;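 active = inhibition above a per-campaign cutoff, the mean inhibition of all tested compounds plus 3 SD, cut at about 27% in these data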;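 note: 0% = DMSO wells and 100% = JAK Inhibitor I control wells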
IEC-6 tox confirm = IEC-6 cytotoxicity, confirmation assay. shares compounds with IEC-6 tox. IEC-6 rat intestinal epithelial viability, luminescence. inhibition, % at 5 µM. actives 63% (n = 1,900). AID 1907;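 note: 0% = vehicle and 100% = reference cytotoxic drug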
An asterisk follows results filed as active; / = no result shown. Shown are actives, neighbours in structure and some others; about 1.9% of the full set was active somewhere. Cut-off read from the data, not from the text of the source, unless noted: active = inhibition above about 22%; inactive = the rest.

SMILES | IEC-6 tox | APP transl inh | KLF5 inhibitor | Ba/F3 V617F tox | BaF3 tox | IEC-6 tox confirm
Cc1ccc(-n2cccc2/C=N/n2cnnc2)cc1Cl | -2 | -8 | -4 | 0 | 5 | /
N#CC1=C(S)N(c2ccc(F)cc2)C(c2cccs2)NC1=O (centres undefined) | 0 | 2 | 4 | -3 | 1 | /
CCOC(=O)CSc1nc2ccccc2c(=O)n1CCN1CCOCC1 | -4 | -7 | -28 | 0 | 6 | /
NC(N)=N/N=C/c1ccc(Br)cc1 | 26* | 28 | 10 | 10 | 34* | 56*
Cc1ccc2[nH]c(C(=O)N/N=C/c3ccc([N+](=O)[O-])cc3)c(C)c2c1 | 34* | / | 32 | / | / | 26*
CN1CCN(c2ccc([N+](=O)[O-])cc2C(=O)c2ccccc2)CC1 | 1 | 12 | -5 | 3 | 5 | /
COc1cc(-c2noc(C)c2C#Cc2ccsc2)cc(OC)c1OC | 83* | / | 57 | / | / | 61*
CCOc1ccc(-c2cc(C(=O)N/N=C/c3cccnc3)c3ccccc3n2)cc1 | 66* | / | 5 | / | / | 45*
O=C(C[n+]1ccccc1)N1c2ccccc2Sc2ccccc21 | 6 | 5 | -13 | 3 | 11 | /
CC(C)(C)c1ccc(C2CC2C(=O)N/N=C\c2ccc[nH]2)cc1 (centres undefined) | 58* | 80* | -39 | 100* | 75* | 89*
CNC(=S)NCCc1c[nH]c2ccc(OC)cc12 | -5 | 22 | 15 | 1 | 5 | /
CCS(=O)(=O)c1ncc(Cl)c(C(=O)Nc2ccc(S(=O)(=O)N3CCC(C)CC3)cc2)n1 | 96* | / | 43 | / | / | 8
Cc1ccc(-c2[nH]c3ccccc3c2C(C[N+](=O)[O-])c2ccco2)cc1 (centres undefined) | 25* | -14 | 11 | 0 | 3 | 10
CCN1CCN(c2nc(Nc3cccc(OC)c3)nc(N)c2[N+](=O)[O-])CC1 | 24* | / | 13 | / | / | 8
CC1=C([N+](=O)[O-])C(c2ccccc2)C2=C(N1)c1ccccc1C2=O (centres undefined) | 47* | 57* | 58 | 77* | 71* | 56*
Cc1ccc(C(=O)c2cc([N+](=O)[O-])ccc2N2CCCCC2)cc1C | 58* | 94* | 3 | 83* | 75* | 61*
CCOC(=O)c1[nH]c(C)c(/C(O)=C2\C(=O)C(=O)N(CCN3CCOCC3)C2c2cccs2)c1C (centres undefined) | 26* | 23 | -10 | -1 | 0 | 6
Cc1ccc(-c2nc3ncccc3o2)cc1NC(=O)c1ccc([N+](=O)[O-])o1 | 98* | / | -7 | / | / | 20
Cn1cnc(Sc2ncnc3nc[nH]c23)c1[N+](=O)[O-] | 39* | / | -17 | 59* | 36* | 36*
CCOc1ccc(-n2c(-c3ccccc3)c[nH]c2=S)cc1 | -3 | / | 1 | / | / | /
Cc1c(C(=O)N2CCN(C)CC2)oc2ccc(S(=O)(=O)N3CCOCC3)cc12 | -5 | 3 | -6 | -1 | 7 | /
CCCS(=O)(=O)N1CCCC(c2nc(-c3ccc(OC)cc3)no2)C1 (centres undefined) | -3 | -9 | -5 | -2 | 4 | /
N#Cc1ccc(/C=N/N=C(N)N)cc1 | 4 | -15 | -17 | 3 | 6 | /
O=C(NCCOc1ccccc1)c1ccccc1Cl | -2 | / | -101 | / | / | /
COc1ccc(CCNC(=O)C(=O)NCC2OCCN2C(=O)c2ccc(Cl)cc2)cc1 (centres undefined) | -2 | / | -17 | / | / | /
SMILES | IEC-6 tox | APP transl inh | KLF5 inhibitor | Ba/F3 V617F tox | BaF3 tox | IEC-6 tox confirm
Cc1ccc(Cl)cc1NC1=C/C(=N\S(=O)(=O)c2cccs2)c2ccccc2C1=O | 2 | 23 | -13 | -4 | -1 | /
CCCOc1ccc(C(=O)NNC(=S)NC(=O)c2ccccc2)cc1 | 37* | / | 19 | / | / | 18
COc1ccc(/C=N/NC(=O)c2cccc(NC(=O)c3ccccc3Cl)c2)cc1 | 72* | / | 45 | / | / | 50*
Cc1ccccc1C1CCCN(Cc2nc(C3CC3)no2)C1 (centres undefined) | 3 | -5 | -2 | -1 | 2 | /
CN(Cc1ccco1)S(=O)(=O)c1ccc2c(c1)CCN2C(=O)CCC(=O)O | -2 | 0 | 6 | -2 | 0 | /
COc1ccc(Nc2nnc(SCc3cn4c(C)cccc4n3)s2)cc1 | 22* | -20 | -12 | -1 | 6 | 2
O=C(Nc1cn(-c2ccccc2)nc1-c1ccc(Cl)cc1)c1ccccc1 | 0 | 0 | 1 | -2 | 3 | /
CCCc1cc(C(=O)N/N=C/c2ccc(C)o2)c2ccccc2n1 | 7 | -4 | -5 | 3 | 7 | /
CC(C)OC(=O)Nc1ccc2c(c1)N(C(=O)N1CCN(C)CC1)c1ccccc1CC2 | 35* | / | -55 | 25* | 29* | 21
CC(=O)Nc1ccc(NC(=O)c2nc(S(=O)(=O)Cc3cccc(C)c3)ncc2Cl)cc1 | 36* | / | 34 | / | / | 16
O=C(O)c1ccc(N=Cc2c(O)ccc3oc4c(c23)CCCC4)cc1 | -4 | / | -9 | 1 | -2 | /
CN(c1ccccc1)S(=O)(=O)c1ccc(NC(=O)c2nc(S(C)(=O)=O)ncc2Cl)cc1 | 95* | / | 23 | / | / | 3
COCCNC(=O)c1cc2c(=O)n3cccc(C)c3nc2n(Cc2ccncc2)c1=N | 0 | -2 | -25 | 2 | 9 | /
COc1cccc(CNc2ncc(C(=O)Nc3cc(OC)c(OC)c(OC)c3)c(C)n2)c1 | 30* | / | 22 | / | / | 12
O=C(O)C1CCCN(S(=O)(=O)Cc2ccccc2)C1 (centres undefined) | 0 | / | -8 | / | / | /
CCc1ccc(OCC(=O)NNC(=S)NC(=O)C2CC2)c(Br)c1 | 30* | / | 14 | / | / | 11
Cc1ccc(S(=O)(=O)Nc2cccc(N(C)S(C)(=O)=O)c2)cc1[N+](=O)[O-] | 23* | 2 | -21 | 97* | 95* | -9
O=C(O)c1cc(NC(=O)c2ccco2)cc(NC(=O)c2ccco2)c1 | -2 | / | 2 | / | / | /
CC(C)(C)C1=CC(=Nc2ccccc2N)C=C(C(C)(C)C)C1=O | 0 | 0 | -25 | -1 | 7 | /
